Results published in PubChem BioAssay (Tox21).
Inconclusive results are not listed. Where a call stands in place of a potency, no number is given. A number with no mark means an inactive call. Activity calls are given as the source filed them. Calls follow the shape of the dose curve; as a rule, active = well fitted cell-killing curve with a large enough effect in the repeat runs; inconclusive = weak or mixed curves, or effect the other way; inactive = flat fitted curve, though single readings scatter.

Tests used:
[1] = cAMP Responsive Elements (CRE) small molecule antagonists, cell-based qHTS assay: qHTS cell viability counter screen (AID 2060913); also: nearly all actives have a fitted effect of over 40% in size
Procedure, shortened: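 CRE-bla HEK293T cells were seeded in assay medium with 10% dialyzed FBS, incubated 18 hrs at 37 C, then exposed to compounds plus 0.25 uM final NKH477 for 3 hrs. Viability was read by CellTiter-Glo luminescence after 30 min, in the same wells.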

[2] = cAMP Responsive Elements (CRE) small molecule agonists, cell-based qHTS assay: qHTS cell viability counter screen (AID 2060914);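 also: viability read after 3 h of compound exposure; nearly all actives have a fitted effect of over 50% in size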
Procedure, shortened: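 HEK 293T CRE-bla; DMEM + 10% dialyzed FBS, 25 mM HEPES; 18 h pre-incubation; compound 3 h, 37 °C/5% CO2; CellTiter-Glo added after reporter read; luminescence after 30 min RT.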

SMILES	viability change, negative = cytotoxic [1]	activity change, negative = cytotoxicity [2]	Potency [1]	Potency [2]
CC(C)Cn1cnc2c(N)nc3ccccc3c21	-1.2% [at 18.9 µM]	-0.0081% [at 18.9 µM]	–	–
OCCC(O)CO (stereo not given)	–	–	inactive	inactive
COC(=O)C1=C(C)NC(C)=C(C(=O)OCCc2ccc(N3CCN(C(c4ccccc4)c4ccccc4)CC3)cc2)C1c1cccc([N+](=O)[O-])c1 (stereo not given)	–	–	inactive	inactive
CCCCN(CCCC)CC(O)c1cc(Cl)cc2c1-c1ccc(Cl)cc1/C2=C/c1ccc(Cl)cc1 (stereo not given)	–	–	inactive	inactive
CC1=CC(C)(C)Nc2ccccc21	–	–	inactive	inactive
CC(C)CCCO	–	–	inactive	inactive
Nc1ncnc2c1ncn2[C@@H]1O[C@H](CO)[C@@H](O)[C@H]1O	–	–	inactive	inactive
CC(C)CCCC(C)NCCC(C)C (stereo not given)	–	–	inactive	inactive
CCCCCCCCCCOS(=O)(=O)O	–	–	inactive	inactive
CC(C)=CCC/C(C)=C/CC/C(C)=C/CCC(=O)OC/C=C(\C)CCC=C(C)C	–	–	inactive	inactive
CCC(=O)CC(C)CC (stereo not given)	-1.01% [at 0.349 µM]	6.36% [at 0.349 µM]	–	–
Cc1coc2ccccc2c1=O	–	–	inactive	inactive
COc1cc2ncnc(Nc3ccc(F)c(Cl)c3)c2cc1OCCCN1CCOCC1	–	–	inactive	inactive
O=C(OC[C@H]1O[C@@H](OC(=O)c2cc(O)c(O)c(OC(=O)c3cc(O)c(O)c(O)c3)c2)[C@H](OC(=O)c2cc(O)c(O)c(OC(=O)c3cc(O)c(O)c(O)c3)c2)[C@@H](OC(=O)c2cc(O)c(O)c(OC(=O)c3cc(O)c(O)c(O)c3)c2)[C@@H]1OC(=O)c1cc(O)c(O)c(OC(=O)c2cc(O)c(O)c(O)c2)c1)c1cc(O)c(O)c(OC(=O)c2cc(O)c(O)c(O)c2)c1	-4.21% [at 18.9 µM]	-4.58% [at 18.9 µM]	–	–
C=C[C@@H](C)CCC=C(C)C	–	–	inactive	inactive
Cc1cc(C2CCCCC2)n(O)c(=O)c1	–	–	inactive	inactive
C=C(C)C(=O)OC1CC(C)CC(C)(C)C1 (stereo not given)	–	–	inactive	inactive
OCCCc1cccnc1	–	–	inactive	inactive
C=C(C)[C@@H]1CCC2=CCC[C@@H](C)[C@]2(C)C1	–	–	inactive	inactive
C/C=C1/CC2C=CC1C2 (stereo not given)	–	–	inactive	inactive
CC(CC(=O)O)CC(C)(C)C (stereo not given)	–	–	inactive	inactive
CCCCCOC(=O)CCCCC	–	–	inactive	inactive
Nc1ncnc2nc[nH]c12	–	–	inactive	inactive
CN(C)C(=O)COC(=O)Cc1ccc(OC(=O)c2ccc(N=C(N)N)cc2)cc1	–	–	inactive	inactive
Oc1ccc(Nc2ccccc2)cc1	–	–	inactive	inactive

SMILES	viability change, negative = cytotoxic [1]	activity change, negative = cytotoxicity [2]	Potency [1]	Potency [2]
Oc1c(Cl)cc(Cl)c(Cl)c1Cl	–	–	inactive	inactive
C=C(C)C(=O)OC	–	–	inactive	inactive
CCCCOC(=O)COc1ccc(Cl)cc1Cl	–	–	inactive	inactive
NC(=O)Nc1nc2ccccc2[nH]1	–	–	inactive	inactive
C=C(C)[C@H]1CC=C(C)C(=O)C1	–	–	inactive	inactive
CCCCCCCCCCCCC1CO1 (stereo not given)	–	–	inactive	inactive
c1ccc2sc(SN(C3CCCCC3)C3CCCCC3)nc2c1	–	–	inactive	inactive
CCOC(=O)NNc1ccc(N(CC)CC(C)O)nn1 (stereo not given)	–	–	inactive	inactive
C=CC(=O)OCCCCCC	–	–	inactive	inactive
N#Cc1cc(NC(=O)C(=O)O)c(Cl)c(NC(=O)C(=O)O)c1	–	–	inactive	inactive
CCN(CC)CCN	–	–	inactive	inactive
COCCC(=O)OC	–	–	inactive	inactive
Clc1cc(Cl)cc(Cl)c1	–	–	inactive	inactive
CC(CO)Oc1ccccc1 (stereo not given)	–	–	inactive	inactive
Nc1ccccc1Nc1ccccc1	–	–	inactive	inactive
O=C1N=C(O)CN1/N=C/c1ccc(-c2ccc([N+](=O)[O-])cc2)o1	–	–	inactive	inactive
Cc1cccc(C)c1NC(=O)CN1CCN(CCCC(c2ccc(F)cc2)c2ccc(F)cc2)CC1	–	–	inactive	inactive
CCC(C)OC(C)CC (stereo not given)	–	–	inactive	inactive
ClC(c1ccccc1)(c1ccccc1)c1ccccc1	–	–	inactive	inactive
O=S(O)CO	–	–	inactive	inactive
CCOc1ccc(NC(=O)CC(C)=O)cc1	–	–	inactive	inactive
CCCCCC/C=C\CCCCCCCC(=O)O	–	–	inactive	inactive
CCCCO	–	–	inactive	inactive
Brc1c2ccccc2c(Br)c2ccccc12	-0.61% [at 8.39 µM]	-1.97% [at 8.39 µM]	–	–
C=CC(=O)OCCOC(=O)C=C	–	–	inactive	inactive
